The values below come from PubChem BioAssay (Tox21).

Assay [1] can be described thus: qHTS assay to identify small molecule antagonists of the thyroid receptor (TR) signaling pathway - cell viability counter screen (AID 743064). Note: nearly all actives have a fitted effect of over 50% in size. Note: potency is the fitted concentration of half-maximal effect. Put shortly: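 CellTiter-Fluor readout, 30 min at 37 °C/5% CO2, following 23.5 h incubation of GH3.TRE-Luc cells with test compound and 1 nM T3 (final).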
A short description of assay [2]: qHTS assay to identify small molecule antagonists of the thyroid receptor (TR) signaling pathway (AID 743065). For activity, negative = inhibition: series mostly up to about 70 µM. Note: nearly all actives have a fitted effect of over 55% in size. Note: potency is the fitted concentration of half-maximal effect. Put shortly: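 GH3.TRE-Luc rat pituitary cells (two TREs driving luciferase) were dosed with compound, then stimulated with 1 nM T3 (final) for 23.5 h at 37 C. ONE-Glo luminescence was the read-out, with CellTiter-Fluor fluorescence as the cytotoxicity counter-screen.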
In general terms: Quantitative high-throughput screening tests each substance at several concentrations.

Assay [3] deals with thyroid hormone receptor (rat, GH3 cells). Put plainly: qHTS assay to identify small molecule agonists of the thyroid receptor (TR) signaling pathway (AID 743066; calls by dose curve).
The nature of assay [4]: qHTS assay to identify small molecule antagonists of the estrogen receptor alpha (ER-alpha) signaling pathway - cell viability counter screen (AID 743074; calls by dose curve;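 note: HEK293 cells carrying ER-alpha-UAS-bla reporter stimulated with 17beta-estradiol; nearly all actives have a fitted effect of over 45% in size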; note: potency is the fitted concentration of half-maximal effect).
Assay [5] in a line: qHTS assay to identify small molecule antagonists of the estrogen receptor alpha (ER-alpha) signaling pathway using the BG1 cell line - cell viability counter screen (AID 743081). For activity change, negative = cytotoxicity: series mostly up to about 70 µM.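 Note: compound given together with 17beta-estradiol as the ER stimulus; nearly all actives have a fitted effect of over 45% in size.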 Note: potency is the fitted concentration of half-maximal effect.
In a further assay the target is Aromatase (Homo sapiens) (UniProt P11511). Put plainly: qHTS assay to identify aromatase inhibitors (AID 743083). For activity, negative = inhibition: series mostly up to about 70 µM. Note: nearly all actives have a fitted effect of over 55% in size. Note: potency is the fitted concentration of half-maximal effect.
The nature of assay [6]: qHTS assay to identify aromatase inhibitors - cell viability counter screen (AID 743084).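 Note: cells stimulated with testosterone during compound exposure; nearly all actives have a fitted effect of over 55% in size.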 Note: potency is the fitted concentration of half-maximal effect.
In assay [7] the target is Aryl hydrocarbon receptor (Homo sapiens) (UniProt P35869). Put plainly: qHTS assay to identify small molecule that activate the aryl hydrocarbon receptor (AhR) signaling pathway (AID 743085).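 Note: HG2L7.5c1 human HepG2 liver cells with stably integrated DRE-driven firefly reporter; series mostly up to about 70 µM; nearly all actives have a fitted effect of over 15% in size.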 Put shortly: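 Stably transfected human liver carcinoma cells (HG2L7.5c1; 20 DRE-firefly luciferase) were incubated 5 h, dosed, and kept 24 h at 37C. Agonism was scored from increased luciferase luminescence.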

Assay [8] deals with Peroxisome proliferator-activated receptor gamma (Homo sapiens) (UniProt P37231). Briefly: qHTS assay to identify small molecule antagonists of the peroxisome proliferator-activated receptor gamma (PPARg) signaling pathway (AID 743191; calls by dose curve; note: series mostly up to about 63 µM; nearly all actives have a fitted effect of over 30% in size). A digest of the protocol: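 GeneBLAzer PPARg UAS-bla HEK293H cells, 5 h post-plating, exposed to compounds 17 h at 37C. LiveBLAzer B/G FRET substrate added for 1 h at room temperature; beta-lactamase reporter read by fluorescence intensity.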

Assay [9] can be described thus: qHTS assay to identify small molecule antagonists of the peroxisome proliferator-activated receptor gamma (PPARg) signaling pathway - cell viability counter screen (AID 743194). Note: nearly all actives have a fitted effect of over 55% in size. Note: potency is the fitted concentration of half-maximal effect. Put shortly:
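Cytotoxicity counter screen in PPARg-bla HEK293H cells, same wells as reporter assay. Compounds plus 50 nM rosiglitazone (final) for 17 h at 37 C, then viability read by CellTiter-Glo luminescence.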

A short description of assay [10]: qHTS assay for small molecule agonists of the antioxidant response element (ARE) signaling pathway (AID 743202; active = well fitted activation curve with a large enough effect in the signal ratio in the repeat runs, not every such curve was filed as active; the % refers to the signal ratio). A digest of the protocol:
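ARE-bla HepG2 cells (beta-lactamase reporter under the antioxidant response element), plated 5 hours, then exposed to compounds 16 hours at 37 C. LiveBLAzer B/G FRET substrate added for 2 hours at room temperature; fluorescence intensity read.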

A short description of assay [11]: qHTS assay for small molecule agonists of the antioxidant response element (ARE) signaling pathway - cell viability counter screen (AID 743203; calls by dose curve; note: nearly all actives have a fitted effect of over 55% in size; note: potency is the fitted concentration of half-maximal effect). Put shortly: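 Following 16 hrs of compound treatment at 37C, HepG2 cells with an ARE-controlled beta-lactamase gene were lysed with CellTiter-Glo. Luminescence was read after 30 min at room temperature.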
The nature of assay [12]: qHTS assay for small molecule activators of the heat shock response signaling pathway - cell viability counter screen (AID 743209). Note: nearly all actives have a fitted effect of over 50% in size. A digest of the protocol: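 Readout: CellTiter-Glo luminescence, 30 min at room temperature. System: HSE-bla HeLa cells, 1500/well, plated overnight. Treatment: compounds in DMSO, 5 h at 37 C.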
A short description of assay [13]: qHTS assay for small molecule activators of the heat shock response signaling pathway (AID 743210; active = well fitted activation curve with a large enough effect in the signal ratio in the repeat runs, with a control signal flat, not every such curve was filed as active; the % refers to the signal ratio; note: series mostly up to about 63 µM). Put shortly: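 HSE-bla HeLa cells (beta-lactamase reporter under heat shock response elements), plated overnight, then exposed to compounds 5 h at 37 C; LiveBLAzer B/G FRET substrate added, 2.5 h at room temperature, fluorescence intensity read.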
In assay [14] the target is Peroxisome proliferator-activated receptor gamma (Homo sapiens) (UniProt P37231). Put plainly: qHTS assay to identify small molecule agonists of the peroxisome proliferator-activated receptor gamma (PPARg) signaling pathway (AID 743094; active = well fitted activation curve with a large enough effect in the signal ratio in the repeat runs, not every such curve was filed as active; the % refers to the signal ratio). Put shortly: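 Compounds dissolved in DMSO were added to PPARg UAS-bla HEK293H cells for 17 h at 37C, and reporter expression was quantified by fluorescence intensity after 1 h with LiveBLAzer B/G FRET substrate.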

Assay [15] addresses Estrogen receptor (Homo sapiens) (UniProt P03372). Briefly: qHTS assay to identify small molecule antagonists of the estrogen receptor alpha (ER-alpha) signaling pathway (AID 743069; active = well fitted curve in the direction sought with a large enough effect in the signal ratio in the repeat runs, not every such curve was filed as active; the % refers to the signal ratio). Put shortly: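 HEK293 ER-alpha-UAS-bla GripTite cells, held overnight in 2% charcoal-stripped FBS, 5,000 cells/well, preincubated 4 h, then compound plus 17beta-estradiol for 18 h at 37C. Beta-lactamase read by LiveBLAzer B/G FRET substrate, 2 h at room temperature.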

For assay [16] the target is unchanged. Briefly: qHTS assay to identify small molecule agonists of the estrogen receptor alpha (ER-alpha) signaling pathway (AID 743075; calls by dose curve).
The nature of assay [17]: qHTS assay to identify small molecule that activate the aryl hydrocarbon receptor (AhR) signaling pathway - cell viability counter screen (AID 743086).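 For viability change, negative = cytotoxic: HepG2 liver cells carrying the AhR DRE luciferase reporter; series mostly up to about 70 µM.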 Note: nearly all actives have a fitted effect of over 45% in size. Note: potency is the fitted concentration of half-maximal effect. A digest of the protocol: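 HepG2-AhR-luc (HG2L7.5c1) cells, 4000/well, treated 24 h at 37 C with compound; viability measured as CellTiter-Fluor fluorescence after 30 min in the same wells as the luciferase read.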
For assay [18], the target named is Estrogen receptor (Homo sapiens) (UniProt P03372). Put plainly: qHTS assay to identify small molecule agonists of the estrogen receptor alpha (ER-alpha) signaling pathway using the BG1 cell line (AID 743079). Note: nearly all actives have a fitted effect of over 20% in size.
The nature of assay [19]: qHTS assay to identify small molecule antagonists of the estrogen receptor alpha (ER-alpha) signaling pathway using the BG1 cell line (AID 743080; calls by dose curve;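 note: BG1 cells stimulated with 17beta-estradiol alongside compound; series mostly up to about 70 µM; nearly all actives have a fitted effect of over 25% in size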). Put shortly:
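Quantitative HTS on the Tox21 10K library: BG1 cells with endogenous ER-alpha and ERE-luciferase reporter, 17beta-estradiol stimulation, 21.5 h compound exposure, luminescence endpoint with parallel fluorescence cytotoxicity counter-read.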

Each structure is given as a SMILES string. Values joined by “and” are separate entries in the source; they are usually repeats but may differ in a detail not shown here. Identical values can stand only once. Results filed as inconclusive are left out. A number with no mark means an inactive call. Active and inactive are the calls of the source. Unless noted, calls come from the whole dose curve; as a rule, active = well fitted curve in the direction sought with a large enough effect in the repeat runs; inconclusive = weak or mixed curves; inactive = no such curve, though single readings can be large; an effect the other way counts as inactive or inconclusive.
% is set by controls: 0 for no effect and ±100 for the full control effect.

Sequence of Aryl hydrocarbon receptor (Homo sapiens) (P35869 whole entry, looked up): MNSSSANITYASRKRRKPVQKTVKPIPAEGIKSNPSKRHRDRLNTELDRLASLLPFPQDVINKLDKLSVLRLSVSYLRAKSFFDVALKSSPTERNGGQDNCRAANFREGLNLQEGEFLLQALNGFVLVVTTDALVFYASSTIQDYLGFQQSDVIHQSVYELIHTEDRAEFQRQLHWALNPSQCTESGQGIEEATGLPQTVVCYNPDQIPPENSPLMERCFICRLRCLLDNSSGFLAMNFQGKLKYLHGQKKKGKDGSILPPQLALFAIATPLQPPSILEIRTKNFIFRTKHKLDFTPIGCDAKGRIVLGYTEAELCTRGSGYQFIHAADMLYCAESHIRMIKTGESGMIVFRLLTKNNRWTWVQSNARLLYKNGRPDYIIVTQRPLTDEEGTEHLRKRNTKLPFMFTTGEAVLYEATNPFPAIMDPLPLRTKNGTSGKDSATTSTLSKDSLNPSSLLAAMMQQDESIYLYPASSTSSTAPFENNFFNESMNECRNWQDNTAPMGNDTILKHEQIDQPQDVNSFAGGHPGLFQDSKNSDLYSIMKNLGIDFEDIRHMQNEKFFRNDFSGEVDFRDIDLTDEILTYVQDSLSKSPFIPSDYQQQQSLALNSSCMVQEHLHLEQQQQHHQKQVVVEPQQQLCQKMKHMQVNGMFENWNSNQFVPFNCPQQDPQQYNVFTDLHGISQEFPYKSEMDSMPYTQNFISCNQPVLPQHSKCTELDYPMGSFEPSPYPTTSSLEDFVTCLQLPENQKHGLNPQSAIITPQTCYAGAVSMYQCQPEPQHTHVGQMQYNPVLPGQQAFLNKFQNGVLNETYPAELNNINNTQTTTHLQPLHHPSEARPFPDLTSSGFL
Sequence of Aromatase (Homo sapiens) (P11511 whole entry, looked up): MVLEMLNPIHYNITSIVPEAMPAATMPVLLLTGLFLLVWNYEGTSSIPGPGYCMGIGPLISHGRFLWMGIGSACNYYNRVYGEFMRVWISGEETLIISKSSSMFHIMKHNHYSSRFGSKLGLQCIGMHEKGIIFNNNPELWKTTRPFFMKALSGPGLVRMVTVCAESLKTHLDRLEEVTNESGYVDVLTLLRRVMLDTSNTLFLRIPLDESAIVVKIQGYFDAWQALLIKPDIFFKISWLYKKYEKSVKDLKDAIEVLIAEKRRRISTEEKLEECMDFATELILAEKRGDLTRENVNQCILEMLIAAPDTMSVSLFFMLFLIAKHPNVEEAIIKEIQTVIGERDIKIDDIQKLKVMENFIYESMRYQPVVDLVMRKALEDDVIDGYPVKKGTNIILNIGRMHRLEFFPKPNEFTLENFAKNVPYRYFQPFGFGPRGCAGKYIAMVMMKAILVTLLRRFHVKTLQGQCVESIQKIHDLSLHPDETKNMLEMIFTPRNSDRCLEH
Sequence of Estrogen receptor (Homo sapiens) (P03372 whole entry, looked up): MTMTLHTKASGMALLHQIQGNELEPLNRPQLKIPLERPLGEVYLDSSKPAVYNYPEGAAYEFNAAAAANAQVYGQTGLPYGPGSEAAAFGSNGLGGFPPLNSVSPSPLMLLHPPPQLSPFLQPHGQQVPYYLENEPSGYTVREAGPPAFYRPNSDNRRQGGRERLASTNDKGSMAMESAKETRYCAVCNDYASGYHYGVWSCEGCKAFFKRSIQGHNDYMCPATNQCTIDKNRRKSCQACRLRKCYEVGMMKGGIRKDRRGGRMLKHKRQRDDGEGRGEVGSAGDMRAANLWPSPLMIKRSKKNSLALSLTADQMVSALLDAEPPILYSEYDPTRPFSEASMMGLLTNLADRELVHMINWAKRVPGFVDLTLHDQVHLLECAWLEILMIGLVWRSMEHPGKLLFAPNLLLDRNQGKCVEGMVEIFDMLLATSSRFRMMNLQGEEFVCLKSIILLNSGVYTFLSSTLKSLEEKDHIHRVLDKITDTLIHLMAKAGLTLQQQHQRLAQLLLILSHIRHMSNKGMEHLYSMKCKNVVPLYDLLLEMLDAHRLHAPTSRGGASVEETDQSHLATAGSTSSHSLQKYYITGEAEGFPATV
Sequence of Peroxisome proliferator-activated receptor gamma (Homo sapiens) (P37231 whole entry, looked up): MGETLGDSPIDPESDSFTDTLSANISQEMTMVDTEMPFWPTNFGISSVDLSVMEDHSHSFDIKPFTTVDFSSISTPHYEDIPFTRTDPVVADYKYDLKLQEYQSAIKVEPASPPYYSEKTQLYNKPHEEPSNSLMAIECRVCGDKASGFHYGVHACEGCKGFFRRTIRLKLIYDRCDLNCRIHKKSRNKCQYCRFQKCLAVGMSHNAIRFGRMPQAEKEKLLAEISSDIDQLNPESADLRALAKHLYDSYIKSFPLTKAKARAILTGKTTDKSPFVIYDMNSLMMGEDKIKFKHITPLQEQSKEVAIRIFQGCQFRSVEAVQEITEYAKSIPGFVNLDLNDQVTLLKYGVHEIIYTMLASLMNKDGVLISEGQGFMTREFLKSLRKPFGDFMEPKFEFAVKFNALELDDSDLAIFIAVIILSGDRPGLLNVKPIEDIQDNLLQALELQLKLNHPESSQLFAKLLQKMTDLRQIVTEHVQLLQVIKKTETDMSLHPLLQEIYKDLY

For the molecule `CCCCOC(=O)CC`, the Potency result (in assay [1]; in assay [2]; in assay [4]; in assay [5]; in the assay with Aromatase (Homo sapiens); in [6]) was “inactive” each time. For the same molecule, the Potency result in assay [7], in [8], in assay [9], in [10], in assay [11] and in assay [12] was “inactive” each time. Moreover, the Potency result in [13] was “inactive”. In addition, in assay [3], the molecule was classed as inactive.
In the case of `Cc1ccc(C(=O)O)cc1`, the Potency entry (in assay [1]; in [2]; in [4]; in assay [5]; with Aromatase (Homo sapiens); in assay [6]) was “inactive” each time. In addition, the Potency entry in assay [7], in assay [14], in assay [9], in assay [10], in assay [11] and in assay [12] was “inactive” in each case. Further, in assay [13], the Potency entry is “inactive”. For the same molecule, the molecule was called inactive in assay [3].
For the molecule `c1ccsc1`, the Potency result in assay [1], in assay [2], in [15], in assay [4], in assay [16] and in assay [5] was “inactive” throughout. Further, the Potency result (with Aromatase (Homo sapiens); in assay [7]; in [17]; in assay [9]; in [11]; in assay [12]) was “inactive” in each case. Moreover, in assay [13], the Potency entry is “inactive”. For the same molecule, the result in [3] was inactive.
`NC[C@H]1O[C@H](O[C@H]2[C@H](O[C@@H]3O[C@H](CO)[C@@H](O)[C@H]3O)C(O)[C@H](N)C[C@@H]2N)[C@H](N)[C@@H](O)[C@@H]1O` (stereo not given in full): the Potency result (in assay [1]; in assay [2]; in [4]; in [5]; with Aromatase (Homo sapiens); in [6]) was “inactive” throughout. The Potency result in [17] and in [14] was “inactive” throughout. Also, in assay [3], the result was inactive. Moreover, the activity change, negative = cytotoxicity in [9] was 8.9% [at 13.2 µM]; in [12], 4.74% [at 13.2 µM]. Also, the figures for the activation in assay [10] and in [13] were 0.127% [at 8.36 µM] and 1.22% [at 13.2 µM], respectively. Further, the viability change, negative = cytotoxic in assay [11] was -15.3% [at 8.36 µM].
With `CCN(CC)C(=O)c1cc(S(=O)(=O)Cc2ccccc2)c(N2CCC(c3ccccc3)CC2)cc1N(CC)CCN(C)C`, the Potency in [1] was 3.35 µM (active) and 4.28 µM (active); in [2], 4.22 µM (active) and 4.8 µM (active); in assay [17], 23.7 µM (active); in assay [11], 21.4 µM (active). Also, the result in [3] was inactive. Also, the Potency entry in assay [15], in assay [16], in assay [18], in assay [19], in assay [7] and in [13] was “inactive” in each case.
As to `CC(=O)Oc1cc2c(s1)CCN(C(C(=O)C1CC1)c1ccccc1F)C2` (stereo not given), the Potency entry in assay [1], in [2], in assay [15], in assay [16], in assay [18] and in [19] was “inactive” each time. Further, the Potency entry (in assay [5]; with Aromatase (Homo sapiens); in assay [6]; in assay [17]; in [9]; in [12]) was “inactive” each time. Besides, the outcome in [3] was inactive.
`CCN(CC)c1ccc2c(-c3ccc(S(=O)(=O)O)cc3S(=O)(=O)[O-])c3ccc(=[N+](CC)CC)cc-3oc2c1`: the Potency in assay [1] was 8.91 µM (active); in [2] it was 35.5 µM (active); in assay [5], 7.94 µM (active); with Aromatase (Homo sapiens), 35.5 µM (active); in assay [6] it was 3.98 µM (active); in assay [17], 6.31 µM (active). The molecule was called inactive in assay [3]. Besides, the Potency entry in [15], in assay [4], in assay [16], in assay [7], in [14] and in [9] was “inactive” throughout. Besides, the Potency entry in [10] and in assay [13] was “inactive” throughout.
In the case of `O=C(O)O`, the activity change, negative = cytotoxic in assay [1] is -0.346% [at 8.44 µM]. Further, the activity, negative = inhibition was -9.25% [at 8.44 µM] in assay [2], -5.09% [at 6.71 µM] in assay [15] and -0.932% [at 8.47 µM] with Aromatase (Homo sapiens). For the same molecule, the activation was 0.119% [at 8.08 µM] in [3], -2.02% [at 6.71 µM] in assay [16], -5.02% [at 7.08 µM] in [14] and -11.2% [at 8.36 µM] in assay [10]. Moreover, in assay [4], the activity, negative = cytotoxicity is 16.5% [at 6.72 µM]. In addition, the activity change, negative = inhibition in [19] was 10.7% [at 8.47 µM]. In addition, the activity change, negative = cytotoxicity in assay [5] was -13.4% [at 8.47 µM]; in assay [6], -13.2% [at 8.47 µM]; in assay [9], 0.913% [at 5.95 µM]. For the same molecule, the ratio activity, negative = inhibition in assay [8] was -1.11% [at 5.95 µM]. Besides, the viability change, negative = cytotoxic in assay [11] was 6.5% [at 8.36 µM].
For `Cc1cc(C(C#N)c2ccc(Cl)cc2)c(Cl)cc1NC(=O)c1cc(I)cc(I)c1O` (stereo not given), the Potency in [1] is 23.7 µM (active); in [2], 26.6 µM (active); in assay [4], 5.35 µM (active); in assay [9] it was 3.76 µM (active); in [11], 33.5 µM (active). Further, in assay [3], the result was inactive. The Potency result in [16], in assay [5], in [6] and in assay [17] was “inactive” throughout.
